Hit rate of the full screen: of about 420,000 compounds, about 50,000 (12%) were called active. A call without a number means that no potency is given here. Another 26% or so got no clear call; they are omitted. The sample holds actives, similar compounds and a random draw of the others, so the mix is not that of the screen. Calls follow the shape of the dose curve; as a rule, active = well fitted inhibition curve with a large enough effect; inconclusive = small, poorly fitted or top-dose-only effect; inactive = flat fitted curve, though single readings scatter. Where a SMILES comes first, the peptide text is derived from it. [ ]: non-standard residue; d: D form. ξ: configuration not given here. Ac5c = NC1(C(=O)O)CCCC1; ξS = NC(CO)C(=O)O
Test: qHTS for Inhibitors of human tyrosyl-DNA phosphodiesterase 1 (TDP1): qHTS in cells in presence of CPT; also: nearly all actives have a fitted effect of over 55% in size
Conditions: chicken DT40 Tdp1-/-;hTDP1 cells + 20 nM CPT, ATP luminescence, 48 h; series mostly up to 46.2 µM
Summary of the method: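 Chicken DT40 Tdp1-/- cells complemented with human TDP1, 400 cells/well, exposed to compounds plus 20 nM camptothecin for at least 48 h at 37 C; viability read as ATP content by CellTiter-Glo luminescence.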
Potency is read from the fitted curve at half-maximal effect.

Structure (SMILES) | Potency
O=C(Nc1ccc(S(=O)(=O)Nc2nccs2)cc1)c1cc(-c2ccncc2)nc2ccccc12 | inactive
COc1cc(/C=C2/C(=O)NN(c3cccc(Cl)c3)C2=O)cc(Br)c1O | inactive
Cc1ccc(N/C(N)=N/c2nc(C(F)(F)F)cc(C(F)(F)F)n2)cc1 | inactive
CCOC(=O)C(CO)NC(=O)C1(NC(C)=O)CCCC1 (configuration not stated) (Ac-[Ac5c]-[ξS]-OEt) | inactive
CNC(=O)C1CC(=O)N(c2ccc(OCC(=O)Nc3ccccc3C)cc2)C1 (configuration not stated) | inactive
O=C(NC(c1ccc(-c2ccccc2)cc1)c1cnccn1)C1CCN(CCOc2ccc(Cl)cc2Cl)CC1 (configuration not stated) | 16.4 µM (active)
COCc1c(C(=O)OCC(=O)Nc2ccc(OC(F)F)cc2)oc2ccccc12 | inactive
O=C(N[C@@H]1C/C=C\C[C@@H](CC(=O)N(CCO)Cc2ccccc2)C(=O)N[C@H](Cc2ccccc2)COC1=O)OCC1c2ccccc2-c2ccccc21 | 8.2 µM (active)
CC(C)[C@H](NC(=O)c1ccccc1F)C(=O)Nc1cccc(S(=O)(=O)N2CCOCC2)c1 | inactive
COc1ccc(F)cc1S(=O)(=O)NCC(c1ccc2c(c1)OCO2)N1CCN(C)CC1 (configuration not stated) | inactive
Cc1nc2c(OCc3ccc(Cl)cc3Cl)cccn2c1N(C)CC1CC1 | 16.4 µM (active)
Cc1ccc(C)c(S(=O)(=O)N2CCN(CC(=O)Nc3ccc([N+](=O)[O-])cc3)CC2)c1 | 14.6 µM (active)
Cn1cc(CCC(=O)NC2CC2)c2ccccc21 | inactive
CC(C)N1C(=O)c2ccccc2NC(=O)C1C(=O)NCc1cccs1 (configuration not stated) | inactive
CCc1cccc(NC(=O)COC(=O)C2CCN(c3ccc(C(F)(F)F)cn3)CC2)c1 | inactive
COc1ccc(/C=N/NC(=O)c2ccncc2)cc1CN1CCCc2ccccc21 | inactive
N#CCc1c(C#N)c(N)nc(N2CCCC2)c1C#N | inactive
O=C(NCCc1ccc(Cl)cc1)c1ccc2c(c1)N(Cc1ccc(F)cc1)C(=O)CS2 | 20.6 µM (active)
CC1(C)Cc2cccc(OCC(=O)NCc3ccccc3)c2O1 | inactive
CC(C)OCCCNC(=O)CNC(=O)c1cccs1 | inactive
Cc1cc(NC(=O)Nc2ccc(Cl)cc2)n(-c2ccccc2)n1 | inactive
CC1(C)C(C=C(Cl)Cl)C1C(=O)NC(O)C(=O)c1ccccc1 (configuration not stated) | inactive
COc1cc2c(cc1OC)CN(C(C)C(=O)Nc1cccc(S(=O)(=O)N3CCOCC3)c1)CC2 (configuration not stated) | inactive
O=C(N/N=C/c1ccccn1)c1ccc(S(=O)(=O)N2CCCCCC2)cc1 | inactive
C#CC(CCN1CCCCC1)(OC)c1ccccc1 (configuration not stated) | inactive
CCN1CCN(C(c2ccc(C)cc2)c2c(O)cc(C)n(Cc3ccco3)c2=O)CC1 (configuration not stated) | inactive
COC(=O)C1CCN(C(=O)COC(=O)c2cc(S(=O)(=O)N3CCOCC3)ccc2C)CC1 | inactive

Source: PubChem BioAssay AID686979 (National Center for Advancing Translational Sciences (NCATS), 2013)
